Assay results taken from PubChem BioAssay AID1460 (National Center for Advancing Translational Sciences (NCATS), 2008).
The campaign covered roughly 270,000 compounds. About 5,800 (2.1%) were called active. Not shown: some 16% with an inconclusive outcome. Calls come from the whole dose curve; as a rule, active = well fitted inhibition curve with a large enough effect; inconclusive = small, poorly fitted or top-dose-only effect; inactive = flat fitted curve, though single readings scatter. This excerpt belongs to a sample that is enriched for actives.

Biological target: Microtubule-associated protein tau (Homo sapiens) (UniProt P10636)
Sequence (P10636 561-689 P618L limits assumed): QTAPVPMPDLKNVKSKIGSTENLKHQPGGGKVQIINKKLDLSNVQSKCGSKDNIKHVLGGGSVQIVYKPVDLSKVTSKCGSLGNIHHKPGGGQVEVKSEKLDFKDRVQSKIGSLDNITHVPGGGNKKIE
Test: qHTS for Inhibitors of Tau Fibril Formation, Thioflavin T Binding; note: nearly all actives have a fitted effect of over 55% in size
Details: recombinant tau K18 P301L (four-repeat tau fragment), heparin-induced fibrillization, ThT fluorescence; series mostly up to 57.4 µM; activity, negative = inhibition: at the top concentration
In short: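 Recombinant human tau K18 fragment […] carrying P301L, 15 uM unlabeled plus 0.24 uM Alexa 594-labeled, was fibrillized with 20 uM heparin in 100 mM sodium acetate pH 7 for 6 hr at 37 C; 30 uM ThT fluorescence read after 1 hr.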
% is set by controls: 0 for no effect and ±100 for the full control effect; potency is the fitted concentration of half-maximal effect.

Compound	activity, negative = inhibition	Potency
O=C(CCC(=O)c1cccs1)NCc1ccccc1	0.274% (inactive)	–
CNc1ccc(SC#N)cc1	–	12.6 µM (active)
Cc1ccc(-n2nc(C)c3c(C)cc(=O)n(CC(=O)Nc4ccc(C(C)C)cc4)c32)cc1	20.4% (inactive)	–
Cc1nc(NNC(=O)c2ccccc2)cc(-c2ccccc2)n1	-2.19% (inactive)	–
O=C(NCC(c1ccco1)S(=O)(=O)c1cccs1)c1ccc(F)cc1 (configuration not stated)	1.11% (inactive)	–
CC(C)NC(=O)C(=O)N/N=C/c1ccco1	-18.5% (inactive)	–
COc1ccc(OC)c(NC(=O)CSC2=Nc3ccccc3C3=NC(CC(=O)NCc4ccc(F)cc4)C(=O)N23)c1 (configuration not stated)	-12.4% (inactive)	–
O=[N+]([O-])c1ccc(N/N=C/c2ccccc2)cc1	–	3.55 µM (active)
Cc1ccc2sc(NNC(=O)c3ccc4c(c3)OCCO4)nc2c1C	–	12.6 µM (active)
CCOC(=O)c1sc(NC(=O)COc2ncnc3ccccc23)c(C(=O)OCC)c1C	13.3% (inactive)	–
CCOc1ccc(N2CC(C(=O)NCCN3C(=O)S/C(=C\c4cccnc4)C3=O)CC2=O)cc1 (configuration not stated)	–	22.4 µM (active)
CCC(CC)C(=O)N1CCc2cc(OC)c(OC)cc2C1COc1ccc(F)cc1 (configuration not stated)	-2.69% (inactive)	–
CC1CCCN(c2cc3c(cc2F)c(=O)c(S(=O)(=O)c2cccc(Cl)c2)cn3Cc2ccccc2)C1 (configuration not stated)	-0.998% (inactive)	–
COc1cccc(CNCc2c(C(=O)O)n(Cc3ccc(C)cc3)c3cc(C)ccc23)c1OC	-6.73% (inactive)	–
CC/C(O)=N\S(=O)(=O)c1ccc(N=NN(C)C)cc1	-16.6% (inactive)	–
CC(=O)N1C(=O)/C(=C2\SC(=S)N(NC(=O)c3ccc(O)cc3)C2=O)c2ccccc21	–	25.1 µM (active)
Cc1ccc(Nc2nc(-c3ccc(O)cc3O)cs2)nc1	–	5.01 µM (active)
CCOc1ccccc1CNC(=O)c1ccc2c(c1)nc1n2CCC(C)C1 (configuration not stated)	-0.504% (inactive)	–
COC(OC)c1ccnc(SCc2ccccc2Cl)n1	-5.31% (inactive)	–
CC(C)OCCCn1c(SCC(=O)c2ccccc2)nc2c(sc3ccccc32)c1=O	-3.27% (inactive)	–
Cc1nn(-c2ccc(F)cc2)c(-n2cccc2)c1C(=O)N1CCN(c2ccccc2)CC1	-9.64% (inactive)	–

Compound	activity, negative = inhibition	Potency
CC(=O)c1cc(C#N)c(SCC(=O)C(C)(C)C)nc1C	-10.4% (inactive)	–
CC(=O)Nc1ccc(NC(=O)c2sc3nc4c(c(-c5ccc(C)cc5)c3c2N)CCC4)cc1	-8.97% (inactive)	–
Cc1ccccc1Nc1c(-c2ccccc2)nc2ncccn12	-8.46% (inactive)	–
CC1(OC(=O)C2CCCC2)C(=O)C=C2C=C(c3ccc(C#N)cc3)OC=C2C1=O (configuration not stated)	-0.0683% (inactive)	–
COc1ccccc1CSc1ncc(-c2ccc([N+](=O)[O-])cc2)[nH]1	–	14.1 µM (active)
CC1=C(c2ccc(C)c(C)c2)S(=O)(=O)NC1=NCc1ccccc1Cl	-5.79% (inactive)	–
CN(C)c1nc(=Nc2cccc(Cl)c2)ss1	–	25.1 µM (active)
CNC(=S)Nc1ccc([N+](=O)[O-])cc1	-10.3% (inactive)	–
O=C(/C=C/c1ccccc1)c1ccccc1O	-10.4% (inactive)	–
Cn1sc(=O)c2cc(S(=O)(=O)NC3CC3)ccc21	–	12.6 µM (active)
CCOc1ccc(NC(=O)Cn2c(=O)n(CCCC(=O)NCc3ccc4c(c3)OCO4)c(=O)c3ccccc32)cc1	4.7% (inactive)	–
COc1ccc(NC(=O)CCCN2C(=O)CCn3nc(-c4cn(C)c5ccccc45)cc32)cc1OC	-16.8% (inactive)	–
COC(=O)N/N=C/c1ccc(-c2ccc(Cl)c(Cl)c2)o1	10.7% (inactive)	–
O=C(Nc1nnc(SCc2ccccc2)s1)c1ccco1	-8.61% (inactive)	–
O=C(Nc1ccc(F)cc1)N1CCN(c2ccc(F)cc2)CC1	-16.9% (inactive)	–
O=C(NCc1cccnc1)C(=O)Nc1nc(-c2ccccc2)cs1	-2.55% (inactive)	–
CCOc1cc2[nH]c(=O)n(Cc3ccc(C(=O)NCCN(CC)CC)cc3)c(=O)c2cc1OCC	6.18% (inactive)	–
COc1ccccc1CNc1ccc(-c2nc(-c3ccccc3C)no2)cc1[N+](=O)[O-]	13.3% (inactive)	–
COc1ccc(-c2ccc(=O)n(CC(=O)Nc3ccc(Br)cc3F)n2)cc1	-0.585% (inactive)	–
O=S(=O)(c1ccc(Br)cc1)c1nnn2c1nc(N1CCOCC1)c1sccc12	-10.4% (inactive)	–
Cc1ccccc1CNC(=O)CSc1nnc(C)c2c(C)n(-c3ccccc3)nc12	-7.02% (inactive)	–

Compound	activity, negative = inhibition	Potency
O=C(Cn1ncn2nc(-c3cccs3)cc2c1=O)NCc1cccc(Br)c1	-5.56% (inactive)	–
Cc1[nH][nH]c(=O)c1C(c1ccc(-c2ccc(Cl)cc2)o1)c1c(C)[nH][nH]c1=O	–	7.08 µM (active)
COc1cccc(-n2c(=O)c3c(C)c(C(=O)N(C)C)sc3n(Cc3cccc(C)c3)c2=O)c1	-11% (inactive)	–
O=C(CSc1ccc([N+](=O)[O-])cn1)Nc1ccc(N2CCOCC2)cc1	7.95% (inactive)	–
CN(C)/C=C1/C(=O)Nc2ccccc21	-7.07% (inactive)	–
COc1ccccc1CNC(=O)c1ccccc1NC(=O)c1nsc2ccccc12	3.65% (inactive)	–
c1ccc(Nc2n[nH]nc2-c2ccccc2)cc1	-6.37% (inactive)	–
COc1ccc(Cl)cc1C(=O)Nc1ccc(N(C)C(C)=O)cc1	-6.83% (inactive)	–
CCSc1ncnc2c(C#N)c3n(c12)CCCCC3	-2.45% (inactive)	–
N#C/C(=C/c1ccc(N2CCCCC2)o1)C(=O)NCCc1c[nH]c2ccccc12	–	4.47 µM (active)
COc1ccc(CCNc2ncnc3onc(-c4ccc(Cl)cc4)c23)c(OC)c1	-0.33% (inactive)	–
COC(=O)C1=C(C)NC(=O)NC1/C=C/c1ccccc1 (configuration not stated)	-3.02% (inactive)	–
Cc1ccc(-c2nn3c(=O)cc(CN4CCN(S(=O)(=O)c5ccc(Cl)cc5)CC4)nc3s2)cc1	-9.18% (inactive)	–
O=C(CNC(=O)C(c1ccccc1)c1ccccc1)N/N=C\c1ccc2c(c1)OCO2	3.78% (inactive)	–
CCc1ccc(NC(=O)CN2C(=O)CCSc3ccc(S(=O)(=O)N4CCCC4)cc32)cc1	8.06% (inactive)	–
CN1/C(=C\C=C2\N=C(c3ccc(F)cc3)OC2=O)C(C)(C)c2ccccc21	–	28.2 µM (active)
COc1ccc(NC(C)=O)cc1NC(=O)CN1CCN(c2ccc(F)cc2)CC1	-3.85% (inactive)	–
O=C1CC(c2ccccc2)=NN1c1ccc([N+](=O)[O-])cc1	–	11.2 µM (active)
CC(=O)Oc1cccc(N2C(=O)C3CC=C(Cl)CC3C2=O)c1 (configuration not stated)	4.98% (inactive)	–
CCOC(=O)c1c(NC(=O)c2cccs2)sc(C)c1C	4.08% (inactive)	–
